PINK1 modulator: changes PINK1 expression; PINK1 immunofluorescence, high-content cytometry, 24 h; Potency, µM (doses to about 76.6 µM), for the others: at the top dose activation (PINK1 increase), hits mostly activators; 0.2% of 410,000 active; active = well fitted activation curve with a large enough effect; inconclusive = small, poorly fitted or top-dose-only effect; cell line not stated here; also: potency is read from the fitted curve at half-maximal effect; % of control where 0% means no effect; nearly all actives have a fitted effect of over 65% in size
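Compound titrations (5 concentrations, 24 h) on a stable cell line; DMSO and CCCP controls. Endpoint: fixed-cell PINK1 immunofluorescence with mitochondrial, cell and nuclear markers, scanned by microplate cytometer.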
MCF10A rereplic: DNA re-replication induction in MCF 10a cells; MCF 10A DNA re-replication, Hoechst nuclear intensity, 48 h; Potency, µM (titrated, usually from 46.1 µM), for inactives: top-dose activity, positive = re-replication, usual class: activators; 2.9% of 350,000 active; also: potency is read from the fitted curve at half-maximal effect; % of control where 0% means no effect; nearly all actives have a fitted effect of over 50% in size
SW480 rerep: DNA re-replication induction in SW480 cells | SW480 DNA re-replication, Hoechst DNA content imaging, 48 h | Potency, µM (titrated, usually from 46.1 µM), without a hit: at the top dose re-replication activation, usual class: activators | 1.8% of 340,000 active | AID 624297; also: potency is read from the fitted curve at half-maximal effect; % of control where 0% means no effect; nearly all actives have a fitted effect of over 55% in size
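Quantitative HTS format with DMSO vehicle controls; 48 hr drug incubation at 37 C, then 40 min Hoechst staining and scanning imager measurement at 405 nm excitation.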
S2 tox: viability counter-screen for ATXN expression inhibitors | S2 cells (HEK-293 line with an ATXN2-luciferase reporter) viability, CellTiter-Fluor protease fluorescence, 24 h | Potency, µM (highest dose often 56.7 µM), usual class: cytotoxic | 0.49% of 400,000 active; also: potency is read from the fitted curve at half-maximal effect; nearly all actives have a fitted effect of over 40% in size
IL1B secr inh: blocks inflammasome-driven IL-1 beta release; THP-1 LPS/ATP IL-1B secretion, AlphaLISA, 16 h; hits give low values; activity change, % at 57.5 µM; 4.7% of 360,000 active; AID 743279; in the data active = activity change below about -50%; inconclusive = mostly about -30% to -49%; also: % is scaled to controls: 0 for no effect and ±100 for the full control effect
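Secreted IL-1B measured by AlphaLISA bead assay after 16 h compound exposure of THP-1 cells; compounds (final up to 57.5 uM) added 1 h before LPS (250 ng/mL) and ATP (1.25 mM) stimulation; lower signal means less secretion.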
ATXN2 expr inh: ATXN2 expression inhibition; HEK-293 ATXN2-luciferase reporter, luminescence, 24 h; Potency, µM (doses to about 57 µM), without a hit: at the top dose activity change, negative = inhibition, actives largely listed as inhibitors; 0.72% of 360,000 active; AID 1745845; also: potency is read from the fitted curve at half-maximal effect; % is scaled to controls: 0 for no effect and ±100 for the full control effect; nearly all actives have a fitted effect of over 55% in size
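ATXN2-luciferase reporter cells (luciferase flanked by upstream and downstream ATXN2 gene portions) were treated 24 h at 37 °C with compounds at up to 57 uM. SteadyGlo luminescence gave expression; GF-AFC fluorescence gave viability.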
Numbers without * were called inactive; ! = not active in a repeat; [ ] = remark or other dose. In the library only some 7.1% were active in any assay of this set; here they are far more common. Unless noted, calls follow the shape of the dose curve; as a rule, active = well fitted curve in the direction sought with a large enough effect; inconclusive = small, poorly fitted or top-dose-only effect, or another doubt; inactive = no such curve, though single readings can be large; an effect the other way counts as inactive or inconclusive.

CCCN(c1ccccc1F)S(=O)(=O)c1ccc2c(c1)C(C)(C)C(=O)N2C was read as PINK1 modulator -1%, S2 tox inactive and ATXN2 expr inh 0%.
`C=CCN=C1S/C(=C\c2ccc(N(C)C)cc2)C(=O)N1CC=C` gave PINK1 modulator 7%, MCF10A rereplic 18µM*, SW480 rerep inconclusive, S2 tox inactive, IL1B secr inh -15 and ATXN2 expr inh 16%.
Screening CC1CCC(C(C)C)C(OC(=O)Cn2c(-c3ccccc3)[n+](C)c3ccccc32)C1 (centres undefined) returned PINK1 modulator inconclusive, MCF10A rereplic 18µM*, SW480 rerep 15µM*, S2 tox inconclusive, IL1B secr inh -103* and ATXN2 expr inh inconclusive.
`CCOC(=O)C1(Cc2ccccc2)CCN(Cc2cc(OC)c3c(c2)OCO3)CC1` gave PINK1 modulator 7%, MCF10A rereplic -3%, SW480 rerep -7%, S2 tox inactive, IL1B secr inh -83* and ATXN2 expr inh -19%.
Screening COc1cccc(CNC(=O)CCc2c(C)c3ccc(O)c(C)c3oc2=O)c1 returned PINK1 modulator 6%.
`Cc1cccc(N2CCN(C(=O)c3ccc4nccnc4c3)CC2C)c1` (centres undefined) gave PINK1 modulator 8%, MCF10A rereplic 6%, SW480 rerep -1%, S2 tox inconclusive, IL1B secr inh 25 and ATXN2 expr inh -6%.
`CC(C)(C)Cc1c(-c2ccc(F)cc2)nc2ccc(Br)cn12` gave PINK1 modulator 35µM*, S2 tox inconclusive, IL1B secr inh 55 and ATXN2 expr inh inconclusive.
Cc1cc(C)n(-c2nc(C)c(C)c(=O)n2CC(=O)Nc2cccc([N+](=O)[O-])c2)n1 was read as PINK1 modulator 0%.
`CCCCNCCOc1ccccc1-c1ccccc1` gave PINK1 modulator inconclusive, MCF10A rereplic inconclusive, SW480 rerep 24%, S2 tox inactive, IL1B secr inh -60* and ATXN2 expr inh -21%.
Screening CCCCNc1c(-c2ccc(SC3CCCCC3)cc2)nc2ccccn12 returned PINK1 modulator inconclusive, MCF10A rereplic inconclusive, SW480 rerep 0%, S2 tox inconclusive, IL1B secr inh -73*! and ATXN2 expr inh 3%.
Screening COc1ccc(NC(=O)Cn2c(=O)nc(-c3ccccc3)c3ccccc32)cc1OC returned PINK1 modulator -1%.
For CCOC(=O)CSc1nc(C(C)(C)C)nc2ccccc12 the results were PINK1 modulator 18%, MCF10A rereplic inconclusive, SW480 rerep -8%, S2 tox inconclusive, IL1B secr inh -16 and ATXN2 expr inh -25%.
Cc1ccc(CNC(=O)c2ccc(CSCc3ccc(Cl)cc3)o2)cc1 was read as PINK1 modulator 1%.
Screening Cn1cc([N+](=O)[O-])c(C(=O)Nc2nc(-c3ccc(Cl)cc3)cs2)n1 returned PINK1 modulator -4%, MCF10A rereplic 5.2µM*, SW480 rerep 5.8µM*, S2 tox inactive, IL1B secr inh -120* and ATXN2 expr inh 3%.
Screening COc1cccc(C(c2c(NC(=O)c3ccco3)sc(C)c2C)N2CCOCC2)c1 (centres undefined) returned PINK1 modulator 5%, MCF10A rereplic 21µM*, SW480 rerep 9%, S2 tox inactive, IL1B secr inh 3 and ATXN2 expr inh -5%.
`CN1CC(c2ccccn2)C2(SC(=S)N(Cc3ccccc3)C2=O)C12C(=O)Nc1ccccc12` (centres undefined) gave PINK1 modulator -6%[38.3 µM], MCF10A rereplic 4%, SW480 rerep -3%, S2 tox inconclusive, IL1B secr inh -22 and ATXN2 expr inh inconclusive.
For COc1ccc2c(c1)NC(c1ccc(Cl)cc1)=NC(c1cccs1)=N2 the results were PINK1 modulator 2%, S2 tox inactive and ATXN2 expr inh 1%.
Cc1ccc2oc(C(=O)Nc3ccc(S(=O)(=O)Nc4nccc(C)n4)cc3)cc(=O)c2c1 was read as PINK1 modulator 1%, S2 tox inactive and ATXN2 expr inh -10%.
For COc1cc([N+](=O)[O-])cc(/C=N/NC(=O)c2ccc(NC(=O)c3ccc(C)cc3)cc2)c1O the results were PINK1 modulator 28%, MCF10A rereplic 18%, SW480 rerep inconclusive, S2 tox inconclusive, IL1B secr inh 73 and ATXN2 expr inh inconclusive.
`CCOC(=O)Cn1nc(NC(=O)c2cc(OC)cc(OC)c2)cc1C` gave PINK1 modulator 0%, MCF10A rereplic 21µM*, SW480 rerep -2%, S2 tox inactive, IL1B secr inh -3 and ATXN2 expr inh -24%.
COc1ccc(OC)c(C2CC(=O)Nc3c2c(=O)n(C)c2ncnn32)c1 (centres undefined) was read as PINK1 modulator 1%, S2 tox inactive and ATXN2 expr inh -5%.
Screening COc1ccccc1-c1nnc2sc(-c3cc4ccccc4o3)nn12 returned PINK1 modulator 8%, MCF10A rereplic 2.9µM*, SW480 rerep 2.6µM*, S2 tox inconclusive, IL1B secr inh 101 and ATXN2 expr inh -16%.
CCN1CCN(c2cc(N3CCc4ccccc4C3)c(F)cc2[N+](=O)[O-])CC1 was read as PINK1 modulator -6%, MCF10A rereplic inconclusive, SW480 rerep inconclusive, S2 tox inactive, IL1B secr inh -104* and ATXN2 expr inh -33%.
Cc1nc(-c2ccccc2)cc(-c2ccccc2)n1 was read as PINK1 modulator 5%, MCF10A rereplic 7%, SW480 rerep -18%, S2 tox inactive, IL1B secr inh 27 and ATXN2 expr inh 17%.
CCOc1ccc(NC(=O)C2(c3ccc(OC)c(OC)c3)CCCC2)cc1 was read as PINK1 modulator 2%, MCF10A rereplic 9%, SW480 rerep -13%, S2 tox inactive, IL1B secr inh 19 and ATXN2 expr inh -10%.
O=C(Nc1cccc(OC(F)(F)F)c1)C1Cc2c(-c3cccc(F)c3)ccnc2O1 (centres undefined) was read as PINK1 modulator 17%, S2 tox inconclusive, IL1B secr inh -89* and ATXN2 expr inh inconclusive.
For CC(=O)C(=Cc1ccc(C(=O)O)cc1)C(C)=O the results were PINK1 modulator 0%, MCF10A rereplic -1%, SW480 rerep 2%, S2 tox inactive, IL1B secr inh 13 and ATXN2 expr inh -4%.
Screening C=CCOc1ccc(Br)cc1CNCCO returned PINK1 modulator -2%, MCF10A rereplic -1%, SW480 rerep -6%, S2 tox inactive, IL1B secr inh -55* and ATXN2 expr inh -8%.
For CCCc1nc(SCC(=O)c2ccc(OC)cc2)c2ccccc2n1 the results were PINK1 modulator 0%, MCF10A rereplic inconclusive, SW480 rerep 9%, S2 tox inconclusive, IL1B secr inh -90* and ATXN2 expr inh -9%.
`CN(C)C(=O)NC(NC(=S)Nc1ccccc1)C(Cl)(Cl)Cl` (centres undefined) gave PINK1 modulator 2%, MCF10A rereplic -2%, SW480 rerep -20%, S2 tox inconclusive, IL1B secr inh -12 and ATXN2 expr inh -16%.

Screening results as filed in PubChem.
